Assay outcomes (PubChem)
ELG1 DNA repair – blocks ELG1-dependent DNA repair in HEK293T cells; HEK293T ELG1-luciferase reporter, luminescence, 16 h; DNA damage induced by 5-fluorouridine; Potency, µM (doses to about 46.1 µM), for inactives: top-dose activity change, negative = inhibition, actives largely listed as inhibitors; 330,000 compounds, 2.3% hits; AID 504467; also: % is scaled to controls: 0 for no effect and ±100 for the full control effect; nearly all actives have a fitted effect of over 55% in size
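Luminescence from the luciferase reporter, measured 30 min after ONE-Glo reagent at room temperature, was the read-out. Beforehand, 2,000 cells per well were exposed for 16 hr at 37 °C to 5-fluorouridine together with compound or vehicle.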
Rab9 promoter act – Rab9 promoter activation; AID 485297; 320,000 compounds, 2.8% hits; Potency, µM (titrated, usually from 9.22 µM), without a hit: at the top dose activation, negative = inhibition, most hits filed as activators; Huh7 Rab9 promoter-luciferase reporter, luminescence, 24 h; also: % of control where 0% means no effect; nearly all actives have a fitted effect of over 60% in size
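Stable Rab9-luc Huh7, 1500 cells/well, 2 h settle; cmpd in DMSO, 24 h, 37 °C/5% CO2; luciferase reagent 10 min RT; luminescence.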
SMN2 splice enh – SMN2 splice variant enhancement. HEK293 SMN2-luciferase splicing reporter, luminescence, 30-36 h. Potency, µM (top dose mostly 46.1 µM), without a hit: top-dose activity change, positive = activation, most hits filed as activators. 210,000 compounds, 2.8% hits. AID 1458; also: % of control where 0% means no effect; nearly all actives have a fitted effect of over 55% in size
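HEK293 cells carry an SMN2 […]–luciferase reporter in which exon 7 inclusion puts luciferase in frame. Cells were plated 10-12 h before compound addition, then incubated 30-36 h at 37C. ONE-Glo luminescence was read; sodium butyrate at 4.5 mM final served as control.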
FLuc modulator – counter-screen for miR-21 project: firefly luciferase inhibitors or activators | purified FLuc, Km substrates, luminescence inhibition | 360,000 compounds, 6.9% hits | Potency, µM (doses to about 57.5 µM), for inactives: at the top dose activity change, negative = inhibition, usual class: inhibitors | P08659 | AID 588342;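 also: plate controls were vehicle for no effect and reference inhibitor for full effect; nearly all actives have a fitted effect of over 55% in size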
Target sequence (P08659 whole entry, looked up): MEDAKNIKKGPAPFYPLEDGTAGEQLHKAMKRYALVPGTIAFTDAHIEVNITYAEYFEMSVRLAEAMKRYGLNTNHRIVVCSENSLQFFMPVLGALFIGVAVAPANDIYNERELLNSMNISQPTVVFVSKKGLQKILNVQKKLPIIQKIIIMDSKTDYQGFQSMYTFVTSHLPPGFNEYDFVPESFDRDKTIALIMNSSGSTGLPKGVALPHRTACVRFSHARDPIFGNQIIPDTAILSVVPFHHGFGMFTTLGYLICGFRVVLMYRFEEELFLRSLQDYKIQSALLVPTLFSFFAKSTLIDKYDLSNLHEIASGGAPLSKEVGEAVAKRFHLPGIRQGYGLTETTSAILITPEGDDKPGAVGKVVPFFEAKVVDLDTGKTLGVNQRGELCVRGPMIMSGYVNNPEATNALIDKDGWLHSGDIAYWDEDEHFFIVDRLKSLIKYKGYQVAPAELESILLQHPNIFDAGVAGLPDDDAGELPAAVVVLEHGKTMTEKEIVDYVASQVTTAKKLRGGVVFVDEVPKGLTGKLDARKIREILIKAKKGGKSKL
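Purified P. pyralis luciferase (10nM final) with 10uM D-luciferin and 10uM ATP (Km levels) in 50mM Tris acetate pH 7.5, 10mM Mg acetate, 0.01% Tween-20, 0.05% BSA; qHTS 6-point titration, ~60 µM downward; luminescence read.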
ELG1 genotox – induces genotoxicity in HEK293T cells with luciferase-tagged ELG1; Potency, µM (top dose mostly 46 µM), for the others: top-dose activity change, positive = activation, actives largely listed as activators; 330,000 compounds, 1.3% hits; HEK293T ELG1-luciferase reporter, luminescence, 16 h; AID 504466; also: % of control where 0% means no effect; nearly all actives have a fitted effect of over 60% in size
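16 hr compound incubation (37 °C, 5% CO2) of HEK293T cells carrying luciferase-tagged ELG1; luciferase then measured by ONE-Glo luminescence after 30 min at RT.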
NPC1 promoter act – activates the NPC1 promoter. Huh7 NPC1 promoter luciferase reporter, 24 h. Potency, µM (highest dose often 9.22 µM), inactives show top-dose activation, most hits filed as activators. 320,000 compounds, 2.4% hits; also: % of control where 0% means no effect; nearly all actives have a fitted effect of over 60% in size
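Cells: Huh7 expressing luciferase under the NPC1 promoter, 1500/well. Seeded 2 h, compound added, incubated 24 h at 37 °C. Luciferase reagent, 10 min ambient, then luminescence.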
Starred values were filed as active, the others as inactive; u = inconclusive; x = not tested or not shown; [ ] = dose if it differs, or a comment. Most compounds without a hit are left out; they make up all but 9.3% or so of the library. Calls follow the shape of the dose curve; as a rule, active = well fitted curve in the direction sought with a large enough effect; inconclusive = small, poorly fitted or top-dose-only effect, or another doubt; inactive = no such curve, though single readings can be large; an effect the other way counts as inactive or inconclusive. Potency is read from the fitted curve at half-maximal effect.

SMILES	ELG1 DNA repair	Rab9 promoter act	SMN2 splice enh	FLuc modulator	ELG1 genotox	NPC1 promoter act
O=C(N/N=C/c1ccc(Sc2ccccn2)o1)c1cc2ccccc2cc1O	30.0%	-0.4%	u	15.1µM*	12.7%	-2.8%
CCc1ccc(/C(C)=N/NC(=O)c2c[nH]c3ccccc23)s1	12.3%	17.4%	x	u	0.8%	16.3%
CCOC(=O)c1cnc(SC)nc1N	u	-0.7%	-10.1%	-8.8%	11.7%	-1.0%
Cc1cn2c(=O)cc(COC(=O)c3cccc(NC(=O)COc4ccccc4Cl)c3)nc2s1	x	x	x	4.78µM*	x	x
COCCn1c(SCc2nc3ccccc3s2)nc2ccccc21	u	3.55µM*	10.2%	12µM*	u	u
c1ccc(N2CC3CCc4ccccc4C3=N2)cc1 (configuration not stated)	u	3.16µM*	x	8.49µM*	u	u
COc1cccc(NC(=O)c2ccccc2-c2ccccc2C(=O)O)c1	-18.1%	1.1%	x	0.9%	-2.1%	-1.6%
O=C(CSc1nc2cc(Cl)ccc2s1)c1cc2ccccc2o1	u	1.4%	-4.6%	-7.0%	6.7%	-2.2%
Cn1c(O)c(N=Nc2ccc(F)cc2)c2ccccc21	8.5%	20.6%	8.1%	u	2.4%	4.2%
Cn1cc(CCNC(=O)c2ccc3nc(Cc4ccccc4F)oc3c2)cn1	u	1.58µM*	x	5.36µM*	u	2.51µM*
COc1cc(C#Cc2c(-c3cncn3C)n(C)c3ccc(-c4ccc(OC)c(OC)c4)cc23)cc(OC)c1	7.3µM*	-6.1%	x	-15.7%	-5.3%	2.5%
O=c1cc2[nH]c3ccccc3c(=O)n2nc1-c1ccccc1	u	u	22.1%	19µM*	13µM*	u
O=C(NCc1cccc(Cl)c1)c1cc2ccc3cccnc3c2[nH]1	x	x	x	-5.6%	x	x
C1CCN=C(Nc2nc3c(s2)CCCC3)CC1	u	u	10µM*	u	11.4%	u
Cc1cccc(NC(=O)COc2ccccc2)c1	u	12.7%	17.4%	3.5%[2.3 µM]	u	1.7%
COc1cccc(CNC(=O)CCc2c(C)nc3c(c(C)nn3-c3ccc(C)c(C)c3)c2C)c1	x	x	-9.0%	-5.2%	x	x
CO/N=C/CC(=O)c1cnc(-c2ccc(Cl)cc2)s1	u	u	25.1µM*	u	u	u
Cc1ccsc1/C=N/Nc1nc2ccccc2s1	u	1.78µM*	1µM*	1.69µM*	1.46µM*	3.55µM*
FC(F)(F)c1ccc(NC(=S)NC2CCCCC2)cc1	-1.7%	22.6%	15.8µM*	u	-13.1%	8.2%
Nc1ncnc(Nc2ccccn2)c1[N+](=O)[O-]	u	2.5%	5.3%	-0.6%	-11.0%	-1.2%
O=C(CSc1ncccc1-c1nc2ccccc2[nH]1)N1CCN(c2ccccc2F)CC1	u	20.7%	-19.3%	19µM*	-2.4%	-11.1%
CC(Oc1ccccc1F)C(=O)NNC(=O)CC(C)c1ccccc1 (configuration not stated)	-0.5%	0.1%	x	0.0%	-4.9%	2.4%
O=c1c2ccccc2nnn1CSc1ccccc1F	u	0.891µM*	10µM*	2.69µM*	u	1.26µM*
COc1ccc([C@@H]2[C@@H]3C(=O)N(C(C)(C)C)C(=O)[C@@H]3[C@]3(C)C(=O)N(c4cccc(Cl)c4)C(=O)N23)cc1	9.4%	-4.8%	x	3.1%	1.4%	10.2%
CCN(CC)S(=O)(=O)c1ccc(N2CCCC2)c(NC(=O)C2=NN(c3ccccc3)C(=O)CC2)c1	-5.1%	-4.7%	x	x	-2.7%	-5.0%
SMILES	ELG1 DNA repair	Rab9 promoter act	SMN2 splice enh	FLuc modulator	ELG1 genotox	NPC1 promoter act
O=C(CSc1nnc(-c2ccc(C(F)(F)F)cn2)o1)Nc1ccccc1Cl	0.0%	u	x	-2.1%	6.3%	u
O=C(c1cccc(F)c1)N1CCC[C@@]2(CCN(c3ncccn3)C2)C1	x	x	-4.5%	x	x	x
COc1cccc(CNC(=O)CCCc2c[nH]c3ccccc23)c1	9.7%	10.5%	x	1.3%	-5.4%	3.7%
Cc1ccccc1C(=O)Nc1cccc(-c2ccc(N3CCOCC3)nn2)c1	u	3.16µM*	x	2.13µM*	u	u
CC(Sc1ccccc1)C(=O)NCCc1ccccc1 (configuration not stated)	13.7%	26.7%	x	u	10.8%	18.6%
Cc1ccc(-c2cc(C(=O)Nc3cc(C)on3)c3ccccc3n2)c(C)c1	-1.8%	6.8%	-12.0%	u	0.5%	1.1%
CCc1ccc(N2Cc3ccccc3C2)cc1	u	3.55µM*	x	6.01µM*	u	2.82µM*
COc1cc(OC)cc(C(=O)Nc2cccc(C(C)=O)c2)c1	17.2%	18.3%	9.9%	u	u	14.6%
[O-]/[N+](=C/c1ccc(F)cc1)c1ccc(Cl)cc1	u	18.1%	10.9%	4.78µM*	16.4µM*	u
Cc1ccc(NCCC(=O)c2cccs2)cc1	u	2.82µM*	23.3%	21.3µM*	u	u
O=C(CNc1ccc(F)cc1)N/N=C1\CCCc2ccccc21	5.9%	1.4%	-3.4%	4.1%	-3.4%	-1.6%
NS(=O)(=O)c1ccc(CCNC(=O)c2ccc([N+](=O)[O-])s2)cc1	13µM*	26.8%	x	2.0%	-9.0%	-0.6%
Nc1cccc(Oc2ccc3c(c2)C(=O)N(CC2CCCO2)C3=O)c1 (configuration not stated)	u	1µM*	x	23.9µM*	15.0%	1.58µM*
COc1ccc2cc(-c3cc(C(=O)OCC(=O)Nc4c(C)n(C)n(-c5ccccc5)c4=O)c4ccccc4n3)ccc2c1	u	u	2µM*	0.135µM*	1.9%	u
O=C(NCc1ccccc1Cl)C1CCN(S(=O)(=O)c2ccc(N3CCCC3=O)cc2)CC1	13.9%	-9.5%	x	1.0%	-1.4%	-1.6%
COc1cc(C#Cc2c(-c3cncn3C)n(C)c3ccc(Br)cc23)cc(OC)c1	9.2µM*	x	x	x	-3.9%	x
CCOC(=O)c1noc2nc(C)n(CC(=O)Nc3ccc(Br)cc3C)c(=O)c12	x	x	x	-5.6%	x	x
Cc1c(CC(=O)N2CCN(C(=O)C3COc4ccccc4O3)CC2)c(=O)oc2cc(O)ccc12 (configuration not stated)	0.731µM*	-5.5%	x	-1.3%	-6.9%	-0.8%
Fc1c(F)c(F)c(CSc2nc3ccccc3[nH]2)c(F)c1F	u	5.1%	-2.4%	u	u	2.2%
COc1ccc(Br)cc1/C=N/NC(=O)c1nc(-c2ccccc2)n2c1CCCCC2	20.6µM*	-0.5%	13.7%	1.9%	-1.7%	-3.2%
